# From PubChem BioAssay (EPA / NIEHS)
# Inconclusive results are not listed. The source made the active and inactive calls. The calls were made as follows, unless noted: active = hit-call score of the fitted dose curve at least 0.9, where 1 is the maximum; inactive = score below 0.9. Peptide text beside a SMILES is read from it.
# Legend:
# [1] = target: Glucocorticoid receptor (Homo sapiens) (UniProt P04150); test: ATG_GR_TRANS: Attagene TRANS-FACTORIAL HepG2 Assay for human Glucocorticoid Receptor (GR) (AID 2282978; active = hit-call score of the fitted dose curve at least 0.9, where 1 is the maximum;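 also: activators score as hits since higher reporter transcript over DMSO is fitted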); conditions: HepG2 Attagene TRANS GR reporter, mRNA transcription
# Outline: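 After 24 h incubation with test chemical, transfected HepG2 cells were lysed for RNA; reporter cDNA was amplified, FAM-labelled, HpaI-digested and sized on a capillary analyser. Signal gain relative to DMSO was scored.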
# [2] = target: Bile acid receptor (Homo sapiens) (UniProt Q96RI1); test: ATG_FXR_TRANS: Attagene TRANS-FACTORIAL HepG2 Assay for Farnesoid X Receptor (FXR) (AID 2282979; active = hit-call score of the fitted dose curve at least 0.9, where 1 is the maximum;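 also: hits raise reporter mRNA above DMSO so AC50 marks FXR activation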); conditions: HepG2 Attagene TRANS FXR-GAL4 reporter transcription
# Outline: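 After 24 h chemical treatment of transfected HepG2 cells, GAL4-UAS reporter transcripts driven by an exogenous FXR-GAL4 fusion were measured by RT-PCR and capillary electrophoresis. Increases over DMSO were fitted.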
# [3] = ATG_M_06_TRANS: Attagene TRANS-FACTORIAL HepG2 Assay for M06 Transcription Factor (Internal Marker) (AID 2282983; active = hit-call score of the fitted dose curve at least 0.9, where 1 is the maximum); conditions: HepG2 Attagene TRANS M06 internal marker reporter
# Outline: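 Internal-marker background readout from a multiplexed TRANS reporter system in HepG2; 24 h dosing; mRNA induction quantified by RT-PCR plus capillary electrophoresis fluorescence; DMSO as negative control and baseline.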
# [4] = target: Transcriptional activator Myb (Homo sapiens) (UniProt P10242); test: ATG_Myb_CIS: Attagene CIS-FACTORIAL HepG2 Assay for human Myeloblastosis (Myb) Proto-Oncogene Transcription Factor (AID 2282986); conditions: HepG2 Attagene CIS-FACTORIAL Myb reporter transcription; actives raise or lower the signal
# Outline: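 After 24 h of compound dosing, total RNA from transfected HepG2 cells is reverse-transcribed and the reporter sequences amplified, labeled and separated by capillary electrophoresis. Values come from bidirectional fitting against DMSO.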
# [5] = target: Nuclear respiratory factor 1 (Homo sapiens) (UniProt Q16656); test: ATG_NRF1_CIS: Attagene CIS-FACTORIAL HepG2 Assay for human Nuclear Respiratory Factor 1 (NRF1) Orphan Gene (AID 2282987); conditions: HepG2 NRF1 cis-element reporter, Attagene multiplex; actives raise or lower the signal
# Outline: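 Measured: fluorescent reporter-specific RT-PCR products from transfected HepG2 cells, separated by capillary electrophoresis. Exposure lasted 24 h. Analysis used bidirectional curve fitting with DMSO as negative control.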
# [6] = ATG_NFI_CIS: Attagene CIS-FACTORIAL HepG2 Assay for human Nuclear Factor I (NFI) (AID 2282989); conditions: HepG2 cis-regulatory reporter, NFI response element transcription; actives raise or lower the signal
# Outline: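 Reporter transcription driven by endogenous transcription factors in HepG2 cells; 24 h treatment. Quantitation by labelled RT-PCR fragments on capillary electrophoresis, gain- or loss-of-signal relative to DMSO.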
# [7] = target: Myc proto-oncogene protein (Homo sapiens) (UniProt P01106); test: ATG_Myc_CIS: Attagene CIS-FACTORIAL HepG2 Assay for human Myelocytomatosis (Myc) Proto-Oncogene Transcription Factor (AID 2282990); conditions: HepG2, Attagene cis-reporter transcription factor activity; actives raise or lower the signal
# Outline: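 After 24 h chemical treatment of HepG2 cells carrying multiplexed cis-regulated reporter constructs, reporter transcripts quantified by RT-PCR and capillary electrophoresis of fluorescent fragments. Gain or loss fitted against DMSO baseline.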
# [8] = ATG_NF_kB_CIS: Attagene CIS-FACTORIAL HepG2 Assay for human Nuclear Factor Kappa B (NF-kB) (AID 2282991); conditions: HepG2 Attagene cis-factorial NF-kB reporter mRNA; actives raise or lower the signal
# Outline: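 Fluorescence of labelled RT-PCR products separated by capillary electrophoresis gives reporter mRNA levels from transfected HepG2 cells exposed 24 h; values are fitted in both directions relative to DMSO.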
# [9] = ATG_NRF2_ARE_CIS: Attagene CIS-FACTORIAL HepG2 Assay for human Nuclear Factor Erythroid 2 Related Factor 2 (NFR2) response to Antioxidant Response Elements (ARE) (AID 2282992); conditions: HepG2 Attagene ARE/NRF2 reporter, transcription factor activity; actives raise or lower the signal
# Outline: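 HepG2 cells transiently transfected with multiplexed cis-element reporter constructs, 24 h after chemical dosing; reporter mRNA quantified by RT-PCR, fluorescent primer extension, HpaI digestion and capillary electrophoresis. Bidirectional fit relative to DMSO.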
# [10] = ATG_Oct_MLP_CIS: Attagene CIS-FACTORIAL HepG2 Assay for human Octamer-Binding Transcription Factor (Oct) (AID 2282993); conditions: HepG2 Attagene cis-factorial Oct reporter, mRNA; actives raise or lower the signal
# Outline: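 Transfected HepG2 cells, 24 h treatment. Reporter mRNA quantified by RT-PCR–capillary electrophoresis; bidirectional fitting against DMSO.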
# [11] = target: Cellular tumor antigen p53 (Homo sapiens) (UniProt P04637); test: ATG_p53_CIS: Attagene CIS-FACTORIAL HepG2 Assay for human p53 Transcription Factor (AID 2282994); conditions: HepG2 p53 cis-element reporter, Attagene mRNA; actives raise or lower the signal
# Outline: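 HepG2 cells transiently transfected with cis-regulated multiple reporter transcription units, dosed 24 h. Reporter mRNA measured by RT-PCR, 6-FAM primer extension, HpaI digestion and capillary electrophoresis; bidirectional fit relative to DMSO.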
# [12] = target: Oxysterols receptor LXR-alpha (Homo sapiens) (UniProt Q13133); test: ATG_LXRa_TRANS: Attagene TRANS-FACTORIAL HepG2 Assay for human Liver X Receptor alpha (LXRa) (AID 2282980; active = hit-call score of the fitted dose curve at least 0.9, where 1 is the maximum); conditions: HepG2 Attagene TRANS reporter, LXRa transactivation
# Outline: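 In this multiplexed TRANS system, compounds act on HepG2 cells carrying GAL4-UAS reporter units and a receptor-GAL4 fusion for 24 h. Induced reporter RNA is amplified, fluorescently labelled and sized by capillary electrophoresis, with DMSO as baseline.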
# [13] = target: Oxysterols receptor LXR-beta (Homo sapiens) (UniProt P55055); test: ATG_LXRb_TRANS: Attagene TRANS-FACTORIAL HepG2 Assay for human Liver X Receptor beta (LXRb) (AID 2282981; active = hit-call score of the fitted dose curve at least 0.9, where 1 is the maximum); conditions: HepG2 Attagene TRANS GAL4-LXRb reporter, mRNA
# Outline: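 Transient transfection HepG2 (multiplexed RTUs, GAL4-UAS); NR-Gal4 chimera; 24 h exposure; RNA → RT-PCR → 6-FAM primer extension → HpaI → CE; increase vs DMSO.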
# [14] = target: Hepatocyte nuclear factor 4-alpha (Homo sapiens) (UniProt P41235); test: ATG_HNF4a_TRANS: Attagene TRANS-FACTORIAL HepG2 Assay for human Hepatocyte Nuclear Factor 4 alpha (HNF4a) (AID 2282982; active = hit-call score of the fitted dose curve at least 0.9, where 1 is the maximum); conditions: HepG2 HNF4a transactivation reporter, mRNA readout
# Outline: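 Readout is fluorescent reporter-transcript fragments resolved by capillary electrophoresis after RT-PCR from HepG2 cells dosed for 24 h. Cells carried transfected GAL4-UAS reporter constructs measuring exogenous NR-GAL4 chimera activity; DMSO served as baseline.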
# [15] = ATG_M_32_TRANS: Attagene TRANS-FACTORIAL HepG2 Assay for M32 Transcription Factor (Internal Marker) (AID 2282984; active = hit-call score of the fitted dose curve at least 0.9, where 1 is the maximum;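 also: transcript level of a background control reporter unit measured by RT-PCR and capillary electrophoresis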); conditions: HepG2 Attagene TRANS M32 internal marker reporter
# Outline: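 Measures reporter mRNA induction in human HepG2 liver cells after 24 h chemical treatment. Transcripts from transiently transfected GAL4-UAS reporter units are amplified, fluorescently labelled and sized by capillary electrophoresis; gain of signal relative to DMSO.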
# [16] = target: Nuclear receptor subfamily 4 group A member 2 (Homo sapiens) (UniProt P43354); test: ATG_NURR1_TRANS: Attagene TRANS-FACTORIAL HepG2 Assay for human Nuclear Receptor Related Protein 1 (NURR1) (AID 2282985; active = hit-call score of the fitted dose curve at least 0.9, where 1 is the maximum); conditions: HepG2 Attagene TRANS reporter, mRNA readout
# Outline: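 Transient transfection of HepG2, human liver cells, with multiple GAL4-UAS reporter transcription units. Cells dosed 24 h, RNA isolated, reverse-transcribed, PCR-amplified, FAM-labelled, HpaI-digested, sized by capillary electrophoresis. DMSO served as negative control.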
# [17] = BSK_3C_TissueFactor: BioMAP Diversity Plus: 3C Assay for Tissue Factor Biomarker Activity (AID 2282997); conditions: BioMAP 3C HUVEC, tissue factor biomarker readout; actives raise or lower the signal
# Outline: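 Endothelial monolayers (human umbilical vein, primary) are dosed, incubated 24 h, and assayed for Tissue Factor by ELISA; DMSO serves as negative control for bidirectional fitting.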
# [18] = BSK_3C_uPAR: BioMAP Diversity Plus: 3C Assay for Urokinase-type plasminogen activator receptor (uPAR) Biomarker Activity (AID 2282998); conditions: BioMAP 3C HUVEC, uPAR biomarker ELISA; actives raise or lower the signal
# Outline: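 Readout: ELISA for surface uPAR. System: human umbilical vein endothelial primary cells, 24 h after chemical exposure. Analysis: bidirectional fit, DMSO baseline.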
# [19] = BSK_3C_VCAM1: BioMAP Diversity Plus: 3C Assay for Vascular cell adhesion molecule 1 (VCAM1) Biomarker Activity (AID 2282999); conditions: BioMAP 3C HUVEC, VCAM1 ELISA, cytokine-stimulated; actives raise or lower the signal
# Outline: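 Endothelial cells from human umbilical vein are treated with test chemical. At 24 h, VCAM-1 is measured by ELISA, and responses in either direction are fitted relative to DMSO.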
# Nuclear respiratory factor 1 (Homo sapiens), sequence (Q16656 whole entry, looked up): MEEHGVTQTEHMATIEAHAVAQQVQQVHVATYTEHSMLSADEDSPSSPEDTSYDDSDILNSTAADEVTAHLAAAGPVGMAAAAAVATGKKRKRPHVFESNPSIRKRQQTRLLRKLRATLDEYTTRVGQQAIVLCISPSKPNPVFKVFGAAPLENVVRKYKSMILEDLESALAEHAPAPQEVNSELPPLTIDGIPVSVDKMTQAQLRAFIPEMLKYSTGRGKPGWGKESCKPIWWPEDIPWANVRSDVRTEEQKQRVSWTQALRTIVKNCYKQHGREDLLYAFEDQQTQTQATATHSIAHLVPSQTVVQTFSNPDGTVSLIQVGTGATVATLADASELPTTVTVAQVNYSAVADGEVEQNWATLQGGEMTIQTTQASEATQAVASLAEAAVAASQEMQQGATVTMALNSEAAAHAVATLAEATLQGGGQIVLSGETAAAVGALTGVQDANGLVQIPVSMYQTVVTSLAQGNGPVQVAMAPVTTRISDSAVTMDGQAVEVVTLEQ
# Bile acid receptor (Homo sapiens), sequence (Q96RI1 whole entry, looked up, the tested form may be a part): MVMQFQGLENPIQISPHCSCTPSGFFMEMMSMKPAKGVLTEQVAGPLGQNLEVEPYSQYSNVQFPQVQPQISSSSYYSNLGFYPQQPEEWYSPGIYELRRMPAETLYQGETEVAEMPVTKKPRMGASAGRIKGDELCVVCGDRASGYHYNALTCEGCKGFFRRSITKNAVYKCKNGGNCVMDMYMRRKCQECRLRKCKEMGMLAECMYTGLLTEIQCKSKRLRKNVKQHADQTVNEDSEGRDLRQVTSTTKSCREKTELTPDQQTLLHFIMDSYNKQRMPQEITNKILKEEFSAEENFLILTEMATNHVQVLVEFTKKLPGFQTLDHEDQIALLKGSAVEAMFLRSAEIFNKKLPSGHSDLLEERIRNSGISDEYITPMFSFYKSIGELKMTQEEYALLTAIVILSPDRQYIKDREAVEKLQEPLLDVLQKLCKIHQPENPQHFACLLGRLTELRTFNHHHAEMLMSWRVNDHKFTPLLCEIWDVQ
# Oxysterols receptor LXR-beta (Homo sapiens), sequence (P55055 whole entry, looked up, the tested form may be a part): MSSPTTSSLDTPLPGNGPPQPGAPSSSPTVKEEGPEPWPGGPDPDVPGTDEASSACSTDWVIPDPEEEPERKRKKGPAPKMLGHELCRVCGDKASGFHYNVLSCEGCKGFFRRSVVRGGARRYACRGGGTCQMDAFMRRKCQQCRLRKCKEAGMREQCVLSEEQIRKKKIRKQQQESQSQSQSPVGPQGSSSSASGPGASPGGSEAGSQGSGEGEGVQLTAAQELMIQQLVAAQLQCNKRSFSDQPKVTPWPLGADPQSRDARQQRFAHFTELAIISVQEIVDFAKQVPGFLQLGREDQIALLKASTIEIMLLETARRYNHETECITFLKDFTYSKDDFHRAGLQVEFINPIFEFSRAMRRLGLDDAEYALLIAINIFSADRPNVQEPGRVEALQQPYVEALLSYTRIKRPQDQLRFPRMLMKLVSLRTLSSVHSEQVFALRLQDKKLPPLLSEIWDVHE
# Myc proto-oncogene protein (Homo sapiens), sequence (P01106 whole entry, looked up, the tested form may be a part): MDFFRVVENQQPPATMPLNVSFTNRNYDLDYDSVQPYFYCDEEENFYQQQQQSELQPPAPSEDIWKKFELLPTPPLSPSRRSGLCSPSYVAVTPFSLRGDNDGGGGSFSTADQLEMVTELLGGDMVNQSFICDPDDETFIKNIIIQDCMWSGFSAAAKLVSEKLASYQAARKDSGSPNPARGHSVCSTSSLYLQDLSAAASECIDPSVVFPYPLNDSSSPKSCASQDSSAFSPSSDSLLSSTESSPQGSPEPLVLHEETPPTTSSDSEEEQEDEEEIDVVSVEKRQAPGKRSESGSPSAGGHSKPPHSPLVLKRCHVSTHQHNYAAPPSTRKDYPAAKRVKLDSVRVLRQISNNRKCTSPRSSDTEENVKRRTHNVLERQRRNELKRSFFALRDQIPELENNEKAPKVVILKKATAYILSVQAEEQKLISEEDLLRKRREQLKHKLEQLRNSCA
# Nuclear receptor subfamily 4 group A member 2 (Homo sapiens), sequence (P43354 whole entry, looked up, the tested form may be a part): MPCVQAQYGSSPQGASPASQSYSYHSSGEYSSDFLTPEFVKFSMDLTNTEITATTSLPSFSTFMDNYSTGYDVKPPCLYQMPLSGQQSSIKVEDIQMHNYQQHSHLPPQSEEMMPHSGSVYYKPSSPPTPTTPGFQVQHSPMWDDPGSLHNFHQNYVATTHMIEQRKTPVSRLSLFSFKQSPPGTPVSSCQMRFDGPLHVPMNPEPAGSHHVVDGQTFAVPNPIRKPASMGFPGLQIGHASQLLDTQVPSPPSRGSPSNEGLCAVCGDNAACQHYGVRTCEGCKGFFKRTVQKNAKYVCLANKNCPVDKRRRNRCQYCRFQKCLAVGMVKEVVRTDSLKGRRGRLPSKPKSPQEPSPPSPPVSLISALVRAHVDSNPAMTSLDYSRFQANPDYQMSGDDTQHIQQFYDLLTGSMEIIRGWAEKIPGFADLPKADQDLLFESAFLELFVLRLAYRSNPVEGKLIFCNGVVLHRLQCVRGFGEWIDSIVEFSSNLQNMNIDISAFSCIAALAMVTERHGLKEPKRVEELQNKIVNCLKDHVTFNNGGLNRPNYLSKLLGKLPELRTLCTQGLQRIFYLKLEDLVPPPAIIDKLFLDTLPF
# Transcriptional activator Myb (Homo sapiens), sequence (P10242 whole entry, looked up): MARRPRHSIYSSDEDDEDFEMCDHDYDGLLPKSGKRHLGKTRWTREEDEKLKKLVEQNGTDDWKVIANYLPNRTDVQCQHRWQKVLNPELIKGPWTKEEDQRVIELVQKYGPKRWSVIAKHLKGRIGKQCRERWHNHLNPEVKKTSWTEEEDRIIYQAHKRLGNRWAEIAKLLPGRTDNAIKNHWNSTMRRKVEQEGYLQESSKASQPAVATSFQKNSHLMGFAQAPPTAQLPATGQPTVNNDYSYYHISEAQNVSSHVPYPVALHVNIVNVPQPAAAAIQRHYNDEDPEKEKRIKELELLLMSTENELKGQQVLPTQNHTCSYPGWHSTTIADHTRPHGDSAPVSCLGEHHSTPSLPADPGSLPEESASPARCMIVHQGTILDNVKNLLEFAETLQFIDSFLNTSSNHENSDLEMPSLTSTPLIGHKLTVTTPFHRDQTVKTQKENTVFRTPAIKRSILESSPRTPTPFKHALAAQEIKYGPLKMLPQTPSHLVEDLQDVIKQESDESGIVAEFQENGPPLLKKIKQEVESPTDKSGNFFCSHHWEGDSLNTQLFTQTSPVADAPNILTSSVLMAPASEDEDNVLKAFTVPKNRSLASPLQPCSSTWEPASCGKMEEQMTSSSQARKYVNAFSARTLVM
# Oxysterols receptor LXR-alpha (Homo sapiens), sequence (Q13133 whole entry, looked up, the tested form may be a part): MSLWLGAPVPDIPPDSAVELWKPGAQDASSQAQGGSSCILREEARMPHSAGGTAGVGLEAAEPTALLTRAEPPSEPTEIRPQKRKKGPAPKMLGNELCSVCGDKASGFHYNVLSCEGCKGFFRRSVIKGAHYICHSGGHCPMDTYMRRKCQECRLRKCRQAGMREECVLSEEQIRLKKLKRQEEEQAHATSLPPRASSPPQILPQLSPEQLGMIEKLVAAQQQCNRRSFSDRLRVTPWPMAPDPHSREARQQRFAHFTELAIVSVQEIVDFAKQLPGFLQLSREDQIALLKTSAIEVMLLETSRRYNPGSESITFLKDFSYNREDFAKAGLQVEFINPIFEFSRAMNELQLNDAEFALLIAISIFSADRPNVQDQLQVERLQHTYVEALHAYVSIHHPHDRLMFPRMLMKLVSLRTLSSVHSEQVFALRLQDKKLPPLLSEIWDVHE
# Glucocorticoid receptor (Homo sapiens), sequence (P04150 whole entry, looked up): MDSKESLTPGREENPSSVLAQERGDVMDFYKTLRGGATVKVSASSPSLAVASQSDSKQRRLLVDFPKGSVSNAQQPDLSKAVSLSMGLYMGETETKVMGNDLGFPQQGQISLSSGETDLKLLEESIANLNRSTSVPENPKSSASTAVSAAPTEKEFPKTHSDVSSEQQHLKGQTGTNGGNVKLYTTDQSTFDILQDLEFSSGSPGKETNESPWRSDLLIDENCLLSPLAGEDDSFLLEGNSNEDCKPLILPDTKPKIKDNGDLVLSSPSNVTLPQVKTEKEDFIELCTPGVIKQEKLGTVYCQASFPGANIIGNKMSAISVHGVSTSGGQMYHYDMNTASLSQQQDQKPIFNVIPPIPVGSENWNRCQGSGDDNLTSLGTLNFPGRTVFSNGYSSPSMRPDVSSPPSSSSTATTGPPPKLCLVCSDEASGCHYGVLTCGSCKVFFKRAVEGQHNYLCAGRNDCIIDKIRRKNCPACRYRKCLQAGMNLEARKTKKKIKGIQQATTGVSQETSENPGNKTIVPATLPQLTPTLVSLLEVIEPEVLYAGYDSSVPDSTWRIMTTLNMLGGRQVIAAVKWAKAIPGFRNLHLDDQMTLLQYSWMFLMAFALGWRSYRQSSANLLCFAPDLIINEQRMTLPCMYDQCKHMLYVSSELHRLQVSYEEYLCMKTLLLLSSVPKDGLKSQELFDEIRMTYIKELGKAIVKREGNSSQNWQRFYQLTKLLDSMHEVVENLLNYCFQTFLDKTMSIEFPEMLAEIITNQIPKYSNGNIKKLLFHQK
# Hepatocyte nuclear factor 4-alpha (Homo sapiens), sequence (P41235 whole entry, looked up, the tested form may be a part): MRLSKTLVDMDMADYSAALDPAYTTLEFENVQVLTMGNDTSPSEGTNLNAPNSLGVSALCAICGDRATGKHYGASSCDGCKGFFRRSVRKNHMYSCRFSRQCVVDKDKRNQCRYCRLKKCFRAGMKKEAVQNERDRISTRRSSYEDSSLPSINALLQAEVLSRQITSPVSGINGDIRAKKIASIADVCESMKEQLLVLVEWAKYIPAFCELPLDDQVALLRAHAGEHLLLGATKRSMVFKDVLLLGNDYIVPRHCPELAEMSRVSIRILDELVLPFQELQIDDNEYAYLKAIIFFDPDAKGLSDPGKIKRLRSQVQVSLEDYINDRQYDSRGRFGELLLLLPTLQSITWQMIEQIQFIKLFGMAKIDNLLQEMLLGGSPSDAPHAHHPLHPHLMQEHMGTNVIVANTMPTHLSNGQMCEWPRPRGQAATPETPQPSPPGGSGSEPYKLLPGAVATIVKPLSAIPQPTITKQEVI
smiles,measurement,setting,value
[Cl][Eu]([Cl])[Cl],outcome,[1],inactive
same,outcome,[2],inactive
same,outcome,[3],inactive
same,outcome,[4],inactive
same,outcome,[5],inactive
same,outcome,[6],inactive
same,outcome,[7],inactive
same,outcome,[8],inactive
same,outcome,[9],inactive
same,outcome,[10],inactive
same,outcome,[11],inactive
CCOC(=O)[C@H](O)[C@@H](O)C(=O)OCC,outcome,[1],inactive
same,outcome,[12],inactive
same,outcome,[13],inactive
same,outcome,[14],inactive
same,outcome,[15],inactive
same,outcome,[16],inactive
same,outcome,[4],inactive
same,outcome,[5],inactive
same,outcome,[6],inactive
same,outcome,[7],inactive
same,outcome,[8],inactive
same,outcome,[9],inactive
same,outcome,[10],inactive
same,outcome,[11],inactive
C=CC(=O)O[C@H]1C[C@@H]2CC[C@@]1(C)C2(C)C,outcome,[1],inactive
same,outcome,[12],inactive
same,outcome,[13],inactive
same,outcome,[14],inactive
same,outcome,[3],inactive
same,outcome,[16],inactive
same,outcome,[4],inactive
same,outcome,[5],inactive
same,outcome,[6],inactive
same,AC50,[7],167 µM (active)
same,AC50,[8],181 µM (active)
same,AC50,[9],32.1 µM (active)
same,outcome,[10],inactive
same,outcome,[11],inactive
CC/C=C\C/C=C\C/C=C\CCCCCCCC(=O)OC,outcome,[1],inactive
same,outcome,[2],inactive
same,outcome,[14],inactive
same,outcome,[15],inactive
same,outcome,[16],inactive
same,outcome,[4],inactive
same,outcome,[5],inactive
same,outcome,[6],inactive
same,outcome,[7],inactive
same,AC50,[8],32.4 µM (active)
same,AC50,[9],48.1 µM (active)
same,AC50,[10],135 µM (active)
same,outcome,[11],inactive
same,AC50,[17],13.5 µM (active)
same,AC50,[18],31.6 µM (active)
same,AC50,[19],14.2 µM (active)
N#CC1(N)CCCCC1,outcome,[1],inactive
same,outcome,[12],inactive
same,outcome,[13],inactive
same,outcome,[14],inactive
same,outcome,[16],inactive
same,outcome,[4],inactive
same,outcome,[5],inactive
same,outcome,[6],inactive
same,outcome,[7],inactive
same,outcome,[9],inactive
same,outcome,[11],inactive
Nc1ccc(C(=O)OCCCOC(=O)c2ccc(N)cc2)cc1,outcome,[1],inactive
same,outcome,[2],inactive
same,outcome,[14],inactive
same,outcome,[4],inactive
same,outcome,[5],inactive
same,outcome,[6],inactive
same,outcome,[7],inactive
same,outcome,[8],inactive
same,outcome,[9],inactive
same,outcome,[10],inactive
same,outcome,[11],inactive
COC(=O)[C@H](Cc1ccccc1)NC(=O)[C@@H](N)CC(=O)O (H-Asp-Phe-OMe),outcome,[1],inactive
same,outcome,[12],inactive
same,outcome,[13],inactive
same,outcome,[3],inactive
same,outcome,[15],inactive
same,outcome,[4],inactive
same,outcome,[5],inactive
same,outcome,[6],inactive
same,outcome,[7],inactive
same,outcome,[8],inactive
same,outcome,[9],inactive
same,outcome,[10],inactive
same,outcome,[11],inactive
O=C1CCCCCCCCCCC1,outcome,[1],inactive
same,outcome,[12],inactive
same,outcome,[13],inactive
same,outcome,[3],inactive
same,outcome,[16],inactive
same,outcome,[4],inactive
same,outcome,[5],inactive
same,outcome,[6],inactive
same,outcome,[7],inactive
same,outcome,[9],inactive
same,outcome,[11],inactive
same,outcome,[17],inactive
same,outcome,[18],inactive
same,outcome,[19],inactive
CC(C)c1cc(C(C)C)cc(C(C)C)c1,outcome,[1],inactive
same,outcome,[12],inactive
same,outcome,[13],inactive
same,outcome,[15],inactive
same,AC50,[16],7.9 µM (active)
same,AC50,[4],176 µM (active)
same,AC50,[5],174 µM (active)
same,AC50,[6],151 µM (active)
same,AC50,[7],161 µM (active)
same,AC50,[9],66.3 µM (active)
same,outcome,[10],inactive
same,outcome,[11],inactive
CCC(C)C(=O)OC (stereo not given),outcome,[1],inactive
same,outcome,[2],inactive
same,outcome,[14],inactive
same,outcome,[3],inactive
same,outcome,[15],inactive
same,outcome,[5],inactive
same,outcome,[6],inactive
same,outcome,[7],inactive
same,outcome,[8],inactive
same,outcome,[9],inactive
same,outcome,[10],inactive
same,outcome,[11],inactive
CC(=O)CCC1=C(C)CCCC1(C)C,outcome,[1],inactive
same,outcome,[12],inactive
same,outcome,[13],inactive
same,outcome,[3],inactive
same,outcome,[16],inactive
same,outcome,[4],inactive
same,outcome,[5],inactive
same,outcome,[6],inactive
same,outcome,[7],inactive
same,outcome,[8],inactive
same,AC50,[9],49.1 µM (active)
same,outcome,[10],inactive
